# Measured values published in PubChem BioAssay (EPA / NIEHS).
# Records with an inconclusive call do not appear. Calls of active or inactive are those of the source. The calls were made as follows, unless noted: active = hit-call score of the fitted dose curve at least 0.9, where 1 is the maximum; inconclusive = response in the unintended direction; inactive = score below 0.9.
# How the values were obtained:
# [1] = target: mouse Estrogen Receptor alpha (Era), Esr1 (gene 13982) (UniProt P19785); assay: NVS_NR_mERa: NovaScreen (NVS) Nuclear Receptor Binding Assay for mouse Estrogen Receptor alpha (Era) (AID 2283378);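 also: hit means loss of bound radioligand signal relative to DMSO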
# mouse Estrogen Receptor alpha (Era), Esr1 (gene 13982), sequence (P19785 whole entry, looked up): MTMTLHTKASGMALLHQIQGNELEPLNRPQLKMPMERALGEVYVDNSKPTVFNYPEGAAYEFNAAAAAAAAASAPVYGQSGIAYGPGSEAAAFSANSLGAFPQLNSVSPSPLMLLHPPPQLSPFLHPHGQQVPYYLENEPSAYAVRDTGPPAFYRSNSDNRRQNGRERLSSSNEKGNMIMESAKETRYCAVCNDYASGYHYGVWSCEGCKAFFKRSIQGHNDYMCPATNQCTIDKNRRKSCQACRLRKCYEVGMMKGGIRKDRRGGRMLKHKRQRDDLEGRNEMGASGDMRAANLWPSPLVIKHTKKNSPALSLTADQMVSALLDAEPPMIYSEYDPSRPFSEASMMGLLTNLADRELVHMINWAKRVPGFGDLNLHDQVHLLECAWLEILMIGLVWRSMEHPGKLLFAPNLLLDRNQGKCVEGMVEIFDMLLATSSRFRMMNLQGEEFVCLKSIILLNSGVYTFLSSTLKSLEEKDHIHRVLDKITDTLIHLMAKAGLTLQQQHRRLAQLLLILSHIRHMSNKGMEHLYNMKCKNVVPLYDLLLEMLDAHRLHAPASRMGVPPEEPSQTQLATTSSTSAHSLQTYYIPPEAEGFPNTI
# In short: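 Extracted mouse Era incubated with tritiated or iodinated radioligand plus test chemical, 18 h. Bound fraction separated on filters, counted by scintillation. DMSO = negative control/baseline; duplicate single-point at 25 uM, then concentration-response follow-up.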
# [2] = target: Estrogen receptor beta (Homo sapiens) (UniProt Q92731); assay: OT_ER_ERbERb_1440: Odyssey Thera (OT) 24-hour HEK293T Protein-Complementation Assay for Estrogen Receptor-beta/-beta Homodimer (AID 2283380);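 also: scored as signal increase over DMSO baseline for both agonists and antagonists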
# Estrogen receptor beta (Homo sapiens), sequence (Q92731 whole entry, looked up, the tested form may be a part): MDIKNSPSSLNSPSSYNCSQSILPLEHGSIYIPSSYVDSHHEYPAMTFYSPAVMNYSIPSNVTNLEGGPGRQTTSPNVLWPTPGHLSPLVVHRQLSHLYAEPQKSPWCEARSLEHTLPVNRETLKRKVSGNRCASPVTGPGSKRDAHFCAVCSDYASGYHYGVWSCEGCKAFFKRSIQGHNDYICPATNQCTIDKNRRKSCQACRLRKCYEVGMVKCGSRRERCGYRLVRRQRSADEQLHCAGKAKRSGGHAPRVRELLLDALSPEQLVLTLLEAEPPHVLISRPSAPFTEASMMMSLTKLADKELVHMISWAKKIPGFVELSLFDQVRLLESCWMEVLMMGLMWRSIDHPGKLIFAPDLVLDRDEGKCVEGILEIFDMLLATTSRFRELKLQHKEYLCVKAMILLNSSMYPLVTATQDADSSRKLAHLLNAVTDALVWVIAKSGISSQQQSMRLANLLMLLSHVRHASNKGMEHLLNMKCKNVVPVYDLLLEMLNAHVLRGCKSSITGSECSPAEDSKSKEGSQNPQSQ
# In short: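 HEK293T cells stably expressing ER beta LBD (aa 310-547) homodimer fragment-complementation reporter, dosed 24 h. Cells formaldehyde-fixed, Draq5-stained; gain in nuclear (agonist) or nuclear plus cytoplasmic (antagonist) fluorescence versus DMSO read by laser scanning cytometry.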
# [3] = target: Estrogen receptor (Homo sapiens) (UniProt P03372); assay: OT_ERa_GFPERaERE_0480: Odyssey Thera (OT) 8-hour HeLa Transcription Induction Assay for Estrogen Receptor (AID 2283381; active = hit-call score of the fitted dose curve at least 0.9, where 1 is the maximum; inactive = score below 0.9)
# Estrogen receptor (Homo sapiens), sequence (P03372 whole entry, looked up): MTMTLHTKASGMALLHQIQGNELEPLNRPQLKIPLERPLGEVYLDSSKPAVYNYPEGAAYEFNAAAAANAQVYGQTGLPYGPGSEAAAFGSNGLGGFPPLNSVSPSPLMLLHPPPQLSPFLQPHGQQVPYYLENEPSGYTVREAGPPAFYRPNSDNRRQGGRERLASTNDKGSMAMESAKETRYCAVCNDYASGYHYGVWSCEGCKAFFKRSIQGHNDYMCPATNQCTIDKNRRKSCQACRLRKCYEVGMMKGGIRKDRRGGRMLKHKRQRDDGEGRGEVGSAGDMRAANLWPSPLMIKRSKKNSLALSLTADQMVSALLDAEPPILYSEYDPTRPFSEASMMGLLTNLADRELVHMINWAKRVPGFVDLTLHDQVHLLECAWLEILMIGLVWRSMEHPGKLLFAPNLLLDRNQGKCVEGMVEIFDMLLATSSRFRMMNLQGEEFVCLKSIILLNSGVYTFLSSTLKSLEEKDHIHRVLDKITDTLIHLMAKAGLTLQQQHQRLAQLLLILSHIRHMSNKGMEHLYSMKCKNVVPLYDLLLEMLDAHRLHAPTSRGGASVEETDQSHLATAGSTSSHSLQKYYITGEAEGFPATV
# In short: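 Human cervical HeLa cells were treated for 8 hours, after which ERE-driven GFP induction was measured by fluorescence microscopy; increases over DMSO baseline defined activity.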
# [4] = target: Estrogen receptor (Homo sapiens) (UniProt P03372); assay: OT_ERa_GFPERaERE_0120: Odyssey Thera (OT) 2-hour HeLa Transcription Induction Assay for Estrogen Receptor (AID 2283382)
# In short: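 Cells (human cervical HeLa) receive compound, incubate 2 hours, then are imaged for fluorescent reporter induction. Images are quantified by high content analysis, and activity is fitted as gain of signal against DMSO.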
# [5] = target: Bile acid receptor (Homo sapiens) (UniProt Q96RI1); assay: OT_FXR_FXRSRC1_0480: Odyssey Thera (OT) 8-hour HEK293T Protein-Complementation Assay for Farnesoid X receptor/SRC-1 Co-activator (AID 2283383)
# Bile acid receptor (Homo sapiens), sequence (Q96RI1 whole entry, looked up, the tested form may be a part): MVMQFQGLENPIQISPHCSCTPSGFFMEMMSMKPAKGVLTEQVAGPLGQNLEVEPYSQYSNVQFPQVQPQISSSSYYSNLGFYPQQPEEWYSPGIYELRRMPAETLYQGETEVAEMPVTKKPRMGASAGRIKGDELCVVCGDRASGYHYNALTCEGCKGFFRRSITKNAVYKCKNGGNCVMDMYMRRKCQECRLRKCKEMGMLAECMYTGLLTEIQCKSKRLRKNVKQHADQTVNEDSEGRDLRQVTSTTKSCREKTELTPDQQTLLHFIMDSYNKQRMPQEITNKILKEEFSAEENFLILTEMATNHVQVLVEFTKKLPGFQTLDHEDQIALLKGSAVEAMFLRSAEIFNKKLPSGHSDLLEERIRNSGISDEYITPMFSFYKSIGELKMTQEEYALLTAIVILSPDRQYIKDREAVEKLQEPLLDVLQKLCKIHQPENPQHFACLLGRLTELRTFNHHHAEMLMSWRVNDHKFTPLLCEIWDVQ
# In short: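 PCA, HEK293T, 8 h compound exposure; FXR–SRC-1 binding reconstitutes split reporter; fluorescence intensity; positive-direction fit vs DMSO.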
# [6] = target: Bile acid receptor (Homo sapiens) (UniProt Q96RI1); assay: OT_FXR_FXRSRC1_1440: Odyssey Thera (OT) 24-hour HEK293T Protein-Complementation Assay for Farnesoid X receptor/SRC-1 Co-activator (AID 2283384)
# In short: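 Measures ligand-driven FXR–SRC-1 co-activator recruitment in HEK293T via fragment complementation, fluorescence intensity at 24 h. DMSO served as negative control and baseline for gain-of-signal fitting.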
# [7] = target: Retinoic acid receptor RXR-alpha (Homo sapiens) (UniProt P19793); assay: OT_NURR1_NURR1RXRa_0480: Odyssey Thera (OT) 8-hour HEK293T Protein Complementation Assay for Nurr1/retinoid X receptor (RXR) (AID 2283385)
# Retinoic acid receptor RXR-alpha (Homo sapiens), sequence (P19793 whole entry, looked up, the tested form may be a part): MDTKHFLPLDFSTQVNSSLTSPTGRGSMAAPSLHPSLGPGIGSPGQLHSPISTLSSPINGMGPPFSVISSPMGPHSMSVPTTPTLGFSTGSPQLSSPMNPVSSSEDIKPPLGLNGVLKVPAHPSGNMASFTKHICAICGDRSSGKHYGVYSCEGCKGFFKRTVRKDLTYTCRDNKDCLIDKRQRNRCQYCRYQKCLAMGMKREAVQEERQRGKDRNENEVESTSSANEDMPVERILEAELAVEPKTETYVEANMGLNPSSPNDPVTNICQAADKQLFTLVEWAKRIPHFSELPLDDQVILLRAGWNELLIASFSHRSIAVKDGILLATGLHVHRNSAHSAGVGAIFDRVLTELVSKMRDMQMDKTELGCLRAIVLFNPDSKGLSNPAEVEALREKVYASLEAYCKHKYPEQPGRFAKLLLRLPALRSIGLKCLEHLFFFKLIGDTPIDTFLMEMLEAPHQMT
# In short: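 Interaction of bait and prey reconstitutes a functional reporter, whose fluorescence was measured in HEK293T cells dosed with compound for 8 hours. Signal gain relative to DMSO defined the single endpoint.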
# [8] = target: Retinoic acid receptor RXR-alpha (Homo sapiens) (UniProt P19793); assay: OT_NURR1_NURR1RXRa_1440: Odyssey Thera (OT) 24-hour HEK293T Protein Complementation Assay for Nurr1/retinoid X receptor (RXR) (AID 2283386)
# In short: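 Steps: fragment-tagged Nurr1 and RXRα expressed in HEK293T; compounds added; after 24 h, complemented reporter quantified by fluorescence intensity; signal increase over DMSO fitted as the single endpoint.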
# [9] = target: Agonist Androgen Response Element (ARE), AR (gene 367) (UniProt P10275); assay: OT_AR_ARELUC_AG_1440: Odyssey Thera (OT) 24-hour CHO-K1 Luciferase Assay for Agonist Androgen Response Element (ARE) (AID 2283379)
# Agonist Androgen Response Element (ARE), AR (gene 367), sequence (P10275 whole entry, looked up): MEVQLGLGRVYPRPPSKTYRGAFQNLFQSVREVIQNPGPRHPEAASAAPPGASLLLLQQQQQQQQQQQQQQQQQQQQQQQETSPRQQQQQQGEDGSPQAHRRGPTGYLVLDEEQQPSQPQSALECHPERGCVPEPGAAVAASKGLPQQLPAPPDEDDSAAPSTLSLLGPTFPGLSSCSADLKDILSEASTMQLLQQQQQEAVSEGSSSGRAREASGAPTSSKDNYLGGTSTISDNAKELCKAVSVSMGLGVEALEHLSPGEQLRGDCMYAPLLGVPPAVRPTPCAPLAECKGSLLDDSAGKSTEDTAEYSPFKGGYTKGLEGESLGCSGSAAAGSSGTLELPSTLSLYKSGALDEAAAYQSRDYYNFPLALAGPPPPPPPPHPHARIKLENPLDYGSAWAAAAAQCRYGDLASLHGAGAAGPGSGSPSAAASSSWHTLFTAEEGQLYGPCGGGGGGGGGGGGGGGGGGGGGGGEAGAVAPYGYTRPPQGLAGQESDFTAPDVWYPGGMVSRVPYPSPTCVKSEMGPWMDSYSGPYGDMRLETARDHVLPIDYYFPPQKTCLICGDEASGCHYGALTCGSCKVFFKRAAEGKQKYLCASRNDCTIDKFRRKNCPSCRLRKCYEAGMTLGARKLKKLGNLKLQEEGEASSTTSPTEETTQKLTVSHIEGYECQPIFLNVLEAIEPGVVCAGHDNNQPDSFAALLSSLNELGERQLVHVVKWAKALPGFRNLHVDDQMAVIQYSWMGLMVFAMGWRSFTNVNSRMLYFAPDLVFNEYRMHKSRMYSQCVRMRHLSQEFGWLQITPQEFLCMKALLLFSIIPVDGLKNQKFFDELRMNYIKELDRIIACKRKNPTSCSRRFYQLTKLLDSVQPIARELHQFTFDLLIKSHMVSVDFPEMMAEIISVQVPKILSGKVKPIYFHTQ
# In short: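 Gain-of-signal reporter endpoint: cells (CHO-K1, hamster) are treated 24 h, luciferin/ATP reagent added, and luminescence compared with DMSO baseline.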
# [10] = target: human Norepinephrine Transporter (NET), SLC6A2 (gene 6530) (UniProt P23975); assay: NVS_TR_hNET: NovaScreen (NVS) Transporter Assay for human Norepinephrine Transporter (NET) (AID 2283377);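 also: cell-free membrane protein extracted from CHO cells expressing human NET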;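 as to AC50: displacement of radioligand from human NET seen as loss of scintillation signal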
# human Norepinephrine Transporter (NET), SLC6A2 (gene 6530), sequence (P23975 whole entry, looked up): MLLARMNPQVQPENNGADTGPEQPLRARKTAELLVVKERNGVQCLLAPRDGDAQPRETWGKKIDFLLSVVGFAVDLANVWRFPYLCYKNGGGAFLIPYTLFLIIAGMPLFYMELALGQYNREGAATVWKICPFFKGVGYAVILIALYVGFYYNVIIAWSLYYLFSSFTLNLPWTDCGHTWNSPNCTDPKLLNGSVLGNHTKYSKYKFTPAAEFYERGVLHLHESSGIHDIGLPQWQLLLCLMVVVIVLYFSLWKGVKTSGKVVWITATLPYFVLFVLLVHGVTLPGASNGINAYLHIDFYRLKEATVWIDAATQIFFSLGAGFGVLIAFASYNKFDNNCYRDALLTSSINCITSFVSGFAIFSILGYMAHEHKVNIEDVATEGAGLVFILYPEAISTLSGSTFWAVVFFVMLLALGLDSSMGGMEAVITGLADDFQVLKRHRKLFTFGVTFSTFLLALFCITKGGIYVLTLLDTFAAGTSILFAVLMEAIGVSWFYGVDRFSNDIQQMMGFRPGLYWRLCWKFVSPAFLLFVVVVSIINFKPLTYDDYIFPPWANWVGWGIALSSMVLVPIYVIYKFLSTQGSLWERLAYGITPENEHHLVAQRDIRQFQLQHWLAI
# Protocol: NVS_TR_hNET is a biochemical, single-readout assay that uses extracted gene-proteins from CHO in a cell-free assay. Measurements were taken 1 hour after chemical dosing in a 96-well plate.NVS_TR_hNET is one of one assay component(s) measured or calculated from the NVS_TR_hNET assay. It is designed to make measurements of radioligand binding, a form of binding reporter, as detected with scintillation counting signals by Filter-based radiodetection technology.Data from the assay component NVS_TR_hNET was analyzed into 1 assay endpoint. This assay endpoint, NVS_TR_hNET, was analyzed in the positive analysis fitting direction relative to DMSO as the negative control and baseline of activity. Using a type of binding reporter, loss-of-signal activity can be used to understand changes in the binding as they relate to the gene SLC6A2. Furthermore, this assay endpoint can be referred to as a primary readout, because the performed assay has only produced 1 assay endpoint. To generalize the intended target to other relatable targets, this assay endpoint is annotated to the transporter intended target family, where the subfamily is neurotransmitter transporter.
# Binding assays used specific radioligands (tritiated, iodinated) with non-radioactive competitive displacement ligands in agonist or antagonist protocols (as indicated) and various reference compounds and inhibitors to titrate specific binding to receptors and transporters. Most enzyme assays (CYPs, kinases, phosphatases, proteases, HDACs) used recombinant protein and specific substrates (fluorescence mostly, some colorimetric and radioactive) and inhibitors, followed by a biochemical separation of substrate and product. All assays for the biochemical HTS were initially run in duplicate at a single concentration (10 uM for CYP450 assays and 25 uM for all others). […] Each assay was run with positive and negative controls, and concurrent controls on every plate. The follow-up (secondary) screen tested active chemical-pairs in concentration series, as well as a few additional assays not tested in the primary screen, some selected negative inactives, and several cases re-run in the concentration series for confirmatory purposes.
smiles,measurement,setting,value
O=C(OCc1ccccc1)c1ccc(O)cc1,AC50,[1],1.08 µM (active)
same,AC50,[2],5.67 µM (active)
same,outcome,[3],inactive
same,outcome,[4],inactive
same,AC50,[5],50 µM (active)
same,AC50,[6],50 µM (active)
same,outcome,[7],inactive
same,AC50,[8],69.9 µM (active)
Oc1ccc(-c2ccccc2)c(Cl)c1,outcome,[1],inactive
same,outcome,[9],inactive
same,AC50,[2],18.1 µM (active)
same,AC50,[3],91 µM (active)
same,outcome,[4],inactive
same,outcome,[7],inactive
same,AC50,[8],69.5 µM (active)
C[Si](C)(C)N[Si](C)(C)C,outcome,[1],inactive
same,outcome,[2],inactive
same,outcome,[3],inactive
same,outcome,[4],inactive
CCCCCCCCCCCCc1ccc(O)cc1,outcome,[1],inactive
same,AC50,[2],0.981 µM (active)
same,AC50,[3],0.444 µM (active)
same,AC50,[4],0.612 µM (active)
O=c1c(O)c(-c2ccc(O)cc2O)oc2cc(O)cc(O)c12,outcome,[1],inactive
same,outcome,[3],inactive
same,outcome,[4],inactive
same,outcome,[7],inactive
same,outcome,[8],inactive
CC(C)=CCCC(C)=CC#N,outcome,[1],inactive
same,outcome,[3],inactive
same,outcome,[4],inactive
same,outcome,[5],inactive
same,outcome,[7],inactive
COc1ccc(C(=O)c2ccccc2)c(O)c1,outcome,[9],inactive
same,AC50,[2],57.8 µM (active)
same,outcome,[3],inactive
same,outcome,[4],inactive
same,outcome,[5],inactive
same,outcome,[6],inactive
same,outcome,[7],inactive
C=C1C[C@H]2[C@@H]3C=C(C)C4=CC(=O)CC[C@]4(C)[C@H]3CC[C@]2(C)[C@@]1(OC(C)=O)C(C)=O,AC50,[1],29.2 µM (active)
same,AC50,[9],0.0079 µM (active)
same,outcome,[2],inactive
same,outcome,[3],inactive
same,outcome,[4],inactive
same,AC50,[7],27.5 µM (active)
same,AC50,[8],49.5 µM (active)
c1ccc(Nc2cccc3ccccc23)cc1,outcome,[1],inactive
same,AC50,[2],37.3 µM (active)
same,outcome,[3],inactive
same,outcome,[4],inactive
same,AC50,[7],77.5 µM (active)
same,AC50,[8],82 µM (active)
[Cl][Eu]([Cl])[Cl],AC50,[10],45.2 µM (active)
COC(=O)C=Cc1ccccc1,outcome,[10],inactive
CCC[Si](OC)(OC)OC,outcome,[9],inactive
same,outcome,[2],inactive
same,outcome,[3],inactive
same,outcome,[4],inactive
same,outcome,[5],inactive
same,outcome,[6],inactive
same,outcome,[7],inactive
same,outcome,[8],inactive
N#Cc1ccc(C2CCCc3cncn32)cc1 (stereo not drawn),outcome,[1],inactive
same,AC50,[3],18.2 µM (active)
same,AC50,[4],15.8 µM (active)
same,outcome,[8],inactive
Cc1ccc(C)c(OCCCC(C)(C)C(=O)O)c1,outcome,[9],inactive
same,outcome,[2],inactive
same,outcome,[3],inactive
same,outcome,[4],inactive
same,outcome,[5],inactive
same,outcome,[6],inactive
CC(C=O)c1ccccc1 (stereo not drawn),outcome,[10],inactive
Oc1ccc(/C=C/c2cc(O)cc(O)c2)cc1,AC50,[10],3.12 µM (active)
CCCCCCCOC(=O)c1ccc(O)cc1,outcome,[1],inactive
same,AC50,[2],5.06 µM (active)
same,AC50,[3],3.39 µM (active)
same,AC50,[4],3.08 µM (active)
same,AC50,[8],90.7 µM (active)
CCCCCCCCCC(C)=O,outcome,[9],inactive
same,outcome,[2],inactive
same,outcome,[3],inactive
same,outcome,[4],inactive
COc1ccc(-c2coc3cc(O)cc(O)c3c2=O)cc1,outcome,[1],inactive
same,AC50,[2],2.61 µM (active)
same,AC50,[3],8.5 µM (active)
same,AC50,[4],12.4 µM (active)
CC/C=C\C/C=C\C/C=C\CCCCCCCC(=O)OC,AC50,[10],11.1 µM (active)
CC(C)(C)NC(=O)[C@H]1CC[C@H]2[C@@H]3CC[C@H]4NC(=O)C=C[C@]4(C)[C@H]3CC[C@]12C,outcome,[1],inactive
same,outcome,[3],inactive
same,outcome,[5],inactive
same,AC50,[6],3.77 µM (active)
Cc1ccc([N+](=O)[O-])cc1N,outcome,[10],inactive
same,outcome,[2],inactive
same,outcome,[3],inactive
same,outcome,[4],inactive
same,outcome,[5],inactive
same,outcome,[6],inactive
same,outcome,[7],inactive
same,outcome,[8],inactive
c1ccc(-c2nc3ccccc3[nH]2)cc1,AC50,[10],12 µM (active)
C=C[Si](OCCOC)(OCCOC)OCCOC,AC50,[1],10.5 µM (active)
same,outcome,[3],inactive
same,outcome,[4],inactive
same,outcome,[5],inactive
CO[Si](C)(C)OC,outcome,[1],inactive
same,outcome,[2],inactive
same,outcome,[3],inactive
same,outcome,[4],inactive
same,outcome,[7],inactive
CCCCC/C=C\C/C=C\CCCCCCCC(=O)O,AC50,[1],35.8 µM (active)
same,outcome,[3],inactive
same,outcome,[4],inactive
same,outcome,[5],inactive
same,outcome,[6],inactive
same,outcome,[7],inactive
c1ccc2c(c1)[nH]c1ccccc12,AC50,[10],0.94 µM (active)
N#Cc1ccc(C(c2ccc(C#N)cc2)n2cncn2)cc1,outcome,[9],inactive
same,outcome,[2],inactive
same,outcome,[3],inactive
same,outcome,[4],inactive
same,outcome,[5],inactive
same,outcome,[6],inactive
same,outcome,[7],inactive
same,outcome,[8],inactive
COC(OC)(C(=O)c1ccccc1)c1ccccc1,AC50,[1],6.88 µM (active)
CCCCCCCCCCCCCCCCCCOS(=O)(=O)O,outcome,[1],inactive
same,AC50,[2],12.6 µM (active)
same,outcome,[3],inactive
same,outcome,[4],inactive
same,outcome,[5],inactive
same,outcome,[6],inactive
same,outcome,[8],inactive
CCCCCCCCCCCCCC(=O)OC(C)C,AC50,[9],3.48 µM (active)
same,outcome,[2],inactive
same,outcome,[3],inactive
same,outcome,[4],inactive
same,outcome,[5],inactive
same,outcome,[7],inactive
same,outcome,[8],inactive
CC(C)(c1ccccc1)c1ccc(Nc2ccc(C(C)(C)c3ccccc3)cc2)cc1,outcome,[1],inactive
same,outcome,[3],inactive
same,outcome,[4],inactive
same,outcome,[7],inactive
Cc1cc(C)n(CO)n1,outcome,[10],inactive
same,outcome,[3],inactive
same,outcome,[4],inactive
same,outcome,[5],inactive
same,outcome,[6],inactive
CC(CCC(=O)O)(c1ccc(O)cc1)c1ccc(O)cc1,AC50,[1],6.23 µM (active)
same,AC50,[2],52.3 µM (active)
same,AC50,[3],47.1 µM (active)
same,AC50,[4],35.7 µM (active)
same,outcome,[5],inactive
same,outcome,[6],inactive
same,outcome,[7],inactive
same,outcome,[8],inactive
